Laboratory results as given in PubChem BioAssay AID1117359 (Southern Research Institute, 2015).
Among all 1,500 compounds or so, about 460 (31%) were called active.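 How the source made its calls: active means viability at or below 80% at any tested concentration, marking the compound as toxic; inactive means the rest.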 These entries were drawn from the full list. Where a call stands in place of a potency, no number is given. Potency and affinity values are given separately.

Experiment: THP-1 cell cytotoxicity, dose response, cytotoxicity control for Vif-APOBEC3G degradation inhibitor project, THP-1 cells (AID 1117359)
Details: THP-1 viability, CellTiter-Glo luminescence, 72 h; series mostly up to 40 µM
With O=C1N=C(N2CCN(c3ccccc3)CC2)S/C1=C\c1ccco1 the outcome was “inactive”.
With CCCCn1c(N)c(N(CCOC)C(=O)c2cc(-c3ccco3)nc3ccccc23)c(=O)[nH]c1=O the outcome was “inactive”.
With C=CCOc1ccc(/C=C2\SC(=S)N(CCC(=O)O)C2=O)cc1 the outcome was “inactive”.
In the case of CCOc1ccc(/C=C2\SC(=S)N(CCC(=O)O)C2=O)cc1, the outcome is reported as “inactive”.
For CN(CCC#N)C(=O)COC(=O)c1c2c(nc3ccccc13)/C(=C\c1ccco1)CC2, the outcome was “inactive”.
For COc1ccccc1C(C#N)N1N=C(C)CC1(C)C (stereo unspecified), the outcome was “inactive”.
With CCCN(CC(=O)Nc1ccccc1C)C(=O)COC(=O)c1cnc(C)cn1 the outcome was “inactive”.
With O=C(COc1ccccc1C(=O)O)Nc1ccc(SC(F)F)cc1 the outcome was “inactive”.
With COc1ccccc1NC(=O)COC(=O)c1cc2c(s1)CCC2 the outcome was “inactive”.
With CN(C)CCCN(CCCN(C)C)C(=S)Nc1ccc(S(=O)(=O)N2CCOCC2)cc1 the outcome was “inactive”.
In the case of CCNc1ccc(Br)cc(C(=O)/C=C/c2ccc(Cl)cc2)c1=O, the outcome is reported as “inactive”.
In the case of CNc1ccc(Br)cc(C(=O)/C=C/c2ccc(OC)cc2)c1=O, the outcome is reported as “inactive”.
With COc1ccc(Br)c(C(=O)NC(C)(C)CO)c1 the outcome was “inactive”.
In the case of O=C(CCc1ccccc1)NNC(=S)NCCc1ccccc1, the outcome is reported as “inactive”.
With O=C1CCCCC1Oc1ccc2ccc(=O)oc2c1 (stereo unspecified) the outcome was “inactive”.
With Cc1ccc(OCCC(=O)OCC(=O)c2ccc3c(c2)NC(=O)CO3)cc1 the outcome was “inactive”.
For Oc1ccc(/C=N/N2CCCCC2)c(O)c1O, the outcome was “inactive”.
With Oc1ccc(/C=N/N2CCOCC2)c(O)c1O the outcome was “inactive”.
In the case of CN=c1scc(C)n1/N=C/c1ccc(O)c(O)c1O, the outcome is reported as “inactive”.
For CCOC(=O)C1CCCN(C(=O)c2cc(-c3ccco3)nc3ccccc23)C1 (stereo unspecified), the outcome was “inactive”.
For Cc1nn(Cc2ccccc2)c(C)c1/C=N/NC(=O)c1ccccc1O, the outcome was “inactive”.
For C=C(C)C(=O)Nc1cccc(C2=NOC3(C2)C[C@@H](C(N)=O)N(C(=O)/C=C/CC)C3)c1 (stereo partly specified), the outcome was “inactive”.
For O=C1N=C(N2CCOCC2)SC1=Cc1ccco1, the outcome was “inactive”.
In the case of O=C(/C=C/c1ccco1)c1cccnc1, the outcome is reported as “inactive”.
In the case of COc1cc(-n2cnnn2)ccc1S(=O)(=O)N1CCOCC1, the outcome is reported as “inactive”.
For O=[N+]([O-])c1ccc(Cl)c(S(=O)(=O)Nc2cccc(S(=O)(=O)NC3=NCCC3)c2)c1, the outcome was “inactive”.
For CN1CCN(/C=C(\C#N)S(=O)(=O)c2ccc(Cl)cc2)CC1, the outcome was “inactive”.
With CC(C)(C)NC(=O)/C(=C/c1ccco1)c1ccccc1 the outcome was “inactive”.
For COc1ccc(CN2CCSCC2)cc1C, the outcome was “inactive”.
With COc1ccc(C(=O)CSc2nnc3n2CCCN3C(=O)Nc2ccccc2)cc1 the outcome was “inactive”.
With CCC1=NN2C(=N)/C(=C\c3cccn3-c3cccc(Cl)c3)C(=O)N=C2S1 the outcome was “inactive”.
With O=C(Nn1cnnc1)c1cc(-c2cccc(Br)c2)nc2ccccc12 the outcome was “inactive”.
With CC(C)Cn1c(SCC(=O)Nc2cccnc2Cl)nnc1-c1ccco1 the outcome was “inactive”.
For CC(CNc1ccccc1O)C(=O)O (stereo unspecified), the outcome was “inactive”.
With C=CCc1cc(Cl)ccc1OC(=O)Nc1cccc(Cl)c1 the outcome was “inactive”.
With [O-]/[N+](=C\C=C\c1ccccc1)c1ccccc1 the outcome was “inactive”.
In the case of O=C(COC(=O)C12CC3CC(CC(Br)(C3)C1)C2)Nc1ccc2[nH]c(=O)[nH]c2c1, the outcome is reported as “inactive”.
With Cc1cccc(NC(=O)CSc2nnc(CCC(=O)Nc3ccc(C)c(Cl)c3)n2C)c1 the outcome was “inactive”.
With N=C1C=CC=C2C1=NC1(CCCCC1)N2O the outcome was “inactive”.
With CC(=O)c1ccc(N2C(=NC(=O)C3CCCO3)SC3CS(=O)(=O)CC32)cc1 (stereo unspecified) the outcome was “inactive”.
In the case of C[C@@H]1NC(=O)[C@H](CCC(N)=O)NC(=O)c2cc([N+](=O)[O-])cc(I)c2NCCC[C@@H](C(N)=O)NC1=O, the outcome is reported as “inactive”.
In the case of Cn1cc(CN2CCN(CCO)CC2)c(-c2ccc(Oc3ccccc3)cc2)n1, the outcome is reported as “inactive”.
With O=C(CSc1nnc(Cc2ccc(Cl)cc2)o1)Nc1ccccc1 the outcome was “inactive”.
With COc1ccccc1N1C(=O)CC(Nc2ccc(N3CCOCC3)cc2)C1=O (stereo unspecified) the outcome was “inactive”.
With COc1cccc(CNCC(=O)Nc2ccc(N3CCOCC3)cc2)c1 the outcome was “inactive”.
For O=C(CC1C(=O)NCCN1Cc1ccc(F)cc1)NCCN1CCCc2ccccc21 (stereo unspecified), the outcome was “inactive”.
With CCc1cccc(NC(=O)CCS(=O)(=O)c2ccc(Br)cc2)c1 the outcome was “inactive”.
With O=C(CSc1nccc(=O)[nH]1)Nc1ccc2c(c1)OCCO2 the outcome was “inactive”.
For COc1ccc(NC(=O)C2CCCNC2)cc1OCC(C)C (stereo unspecified), the outcome was “inactive”.
For Cc1cc(/C=C2\SC(=S)NC2=O)c(C)n1-c1ccccc1, the outcome was “inactive”.
For Cc1c(C)n(C(=O)CSc2nc3ccccc3[nH]2)c2ccccc12, the outcome was “inactive”.
With COc1ccc(C(=O)NC2CC3CCCC(C2)N3CC(C)C)cc1 (stereo unspecified) the outcome was “inactive”.
With Cc1ccc(NC(=O)CSc2nnc([C@H](C)NC(=O)OC(C)(C)C)o2)c(C)c1 the outcome was “inactive”.
With CCOc1cc(C(C(=O)NCC2CCCO2)N(C(=O)Cn2nnc3ccccc32)c2cccc(OC)c2)ccc1O (stereo unspecified) the outcome was “inactive”.
With COc1cc(/C=C2/C(=O)N(c3ccc(Br)cc3)N=C2C)cc(OC)c1OC the outcome was “inactive”.
For O=C1NCC(O)=C1C=NC12CC3CC(CC(C3)C1)C2, the outcome was “inactive”.
With CCN(CC)C(=O)CN1C(=O)C2(NC(=O)c3ccccc3N2)c2ccccc21 (stereo unspecified) the outcome was “inactive”.
For CCc1cc2c(=O)n(-c3ccc(C)cc3)cnc2s1, the outcome was “inactive”.
For CC(=O)NC1=NC(=O)/C(=C/c2cc(C)n(-c3cccc(C(=O)O)c3)c2C)S1, the outcome was “inactive”.
In the case of O=C1NC(c2cccc(Br)c2)=N/C1=C\c1ccco1, the outcome is reported as “inactive”.
For O=C1CC(c2ccco2)CC(O)=C1C=Nc1cc(Cl)ccc1Cl (stereo unspecified), the outcome was “inactive”.
In the case of Nc1ccccc1NC1=CC(=O)CC(c2ccco2)C1 (stereo unspecified), the outcome is reported as “inactive”.
In the case of O=C1CCC/C(=N\NC(=O)c2ccc(COc3cccc4cccnc34)cc2)C1, the outcome is reported as “inactive”.
With O=C(NN(C(=O)c1ccccc1)c1ccccc1)c1ccccc1 the outcome was “inactive”.
In the case of Oc1ccc(/C=N/N2CCCCC2)c(O)c1, the outcome is reported as “inactive”.
In the case of S=c1[nH]nc(C2CC2)n1Cc1ccco1, the outcome is reported as “inactive”.
In the case of CCC(C)[C@H](NC(=O)Nc1ccccc1F)C(=O)OC (stereo partly specified), the outcome is reported as “inactive”.
In the case of Cc1nc2ccccc2n2c(O)c(CC(=O)O)cc12, the outcome is reported as “inactive”.
In the case of O=S(=O)(O)c1cc(Cl)cc(N=Nc2ccc(O)cc2O)c1O, the outcome is reported as “inactive”.
With Cc1nc2ccc(NS(=O)(=O)c3ccc(F)cc3F)cc2s1 the outcome was “inactive”.
In the case of CC(C)CN(C(=O)CN1CCN(c2ccc(O)cc2)CC1)c1c(N)n(CC(C)C)c(=O)[nH]c1=O, the outcome is reported as “inactive”.
